Test results as given in PubChem BioAssay AID1159580 (chemical genetic matrix, 2015).
Hit rate of the full screen: of about 5,500 compounds, about 2,000 (36%) were called active. Another 18% or so got no clear call; they are omitted. No stated cut-off is given here; in the data, active means normalized growth mostly below about 0.91 (no sharp cut-off); inconclusive means no clear call, values can overlap the other calls; inactive means mostly above about 0.92. The list shows a part of the results.

Assay: chemical genetic growth profiling, strain panel (AID 1159580);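 further: tested at 20 µM; growth read once vehicle control cultures reached saturation at 30 °C; 1 = growth at the plate median or of vehicle wells; lower values mean less growth of the strain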
Conditions: growth OD
[1] = S. cerevisiae deletion strains, locus YMR307W, strain GAS1, active compounds read low
[2] = S. cerevisiae deletion strains, locus YNL153C, strain GIM3, active compounds read low
[3] = S. cerevisiae deletion strains, locus YPL055C, strain LGE1, active compounds read low
[4] = S. cerevisiae deletion strains, locus YPL241C, strain CIN2, active compounds read low
[5] = S. cerevisiae deletion strains, locus YAL013W, strain DEP1, active compounds read low
[6] = S. cerevisiae deletion strains, locus YBR229C, strain ROT2, active compounds read low
[7] = S. cerevisiae deletion strains, locus YDL101C, strain DUN1, active compounds read low
[8] = S. cerevisiae deletion strains, locus YDL134C, strain PPH21, active compounds read low
[9] = S. cerevisiae deletion strains, locus YDR150W, strain NUM1, active compounds read low
[10] = S. cerevisiae deletion strains, locus YEL061C, strain CIN8, active compounds read low
[11] = S. cerevisiae deletion strains, locus YGR078C, strain PAC10, active compounds read low
[12] = S. cerevisiae deletion strains, locus YGR229C, strain SMI1, active compounds read low
[13] = S. cerevisiae deletion strains, locus YHR030C, strain SLT2, active compounds read low
[14] = S. cerevisiae deletion strains, locus YHR087W, strain rtc3, active compounds read low
[15] = S. cerevisiae deletion strains, locus YJR043C, strain POL32, active compounds read low
[16] = S. cerevisiae deletion strains, locus YJR075W, strain HOC1, active compounds read low
[17] = S. cerevisiae deletion strains, locus YKL190W, strain CNB1, active compounds read low
[18] = S. cerevisiae deletion strains, locus YLR039C, strain RIC1, active compounds read low
[19] = S. cerevisiae deletion strains, locus YLR058C, strain SHM2 (second series), active compounds read low
[20] = S. cerevisiae deletion strains, locus YLR085C, strain ARP6, active compounds read low
[21] = S. cerevisiae deletion strains, locus YLR262C, strain YPT6, active compounds read low
[22] = S. cerevisiae deletion strains, locus YML094W, strain GIM5, active compounds read low
[23] = S. cerevisiae deletion strains, locus YMR219W, strain ESC1, active compounds read low
[24] = S. cerevisiae deletion strains, locus YMR263W, strain SAP30, active compounds read low
[25] = S. cerevisiae deletion strains, locus YNL298W, strain CLA4 (second series), active compounds read low
[26] = S. cerevisiae deletion strains, locus YNL322C, strain KRE1, active compounds read low
[27] = S. cerevisiae deletion strains, locus YNR030W, strain Alg12, active compounds read low
[28] = S. cerevisiae deletion strains, locus YOL006C, strain TOP1, active compounds read low
[29] = S. cerevisiae deletion strains, locus YPR135W, strain CTF4, active compounds read low
[30] = S. cerevisiae deletion strains, locus YJL187C, strain SWE1, active compounds read low
[31] = S. cerevisiae deletion strains, locus YNL128W, strain TEP1, active compounds read low

Measured: normalized growth

N[C@@H](CCl)C(=O)O
inactive: S. cerevisiae deletion strains, locus YAL040C, strain CLN3, active compounds read low 0.98 | S. cerevisiae deletion strains, locus YDR363W, strain ESC2, active compounds read low 1.03 | S. cerevisiae deletion strains, locus YER002W, strain NOP16, active compounds read low 0.99 | [1] 0.993 | [2] 1.05 | S. cerevisiae deletion strains, locus YNL175C, strain NOP13, active compounds read low 1.01 | S. cerevisiae deletion strains, locus YNL197C, strain WHI3, active compounds read low 1.03 | S. cerevisiae deletion strains, locus YNL224C, strain SQS1, active compounds read low 0.996 | S. cerevisiae deletion strains, locus YOR083W, strain WHI5 (second series), active compounds read low 1.01 | [3] 1.02 | [4] 1

CC(=O)Nc1cc2ccccc2oc1=O
inactive: [5] 1 | [6] 1 | [7] 0.975 | [8] 1 | [9] 0.986 | [10] 1.02 | [11] 1.01 | [12] 0.997 | [13] 0.942 | [14] 0.988 | [15] 1.01 | [16] 0.997 | [17] 1 | [18] 1.06 | [19] 1.01 | [20] 1.01 | [21] 1.04 | [22] 0.997 | [23] 1 | [24] 0.996 | [1] 1.09 | [2] 0.984 | [25] 0.998 | [26] 1.01 | [27] 1 | [28] 0.958 | [3] 0.969 | [4] 0.985 | [29] 0.946

CC(=O)c1cc2ccccc2oc1=O
inactive: [5] 1.02 | [6] 1.01 | [7] 0.961 | [8] 1.02 | [9] 0.94 | [10] 1.01 | [11] 0.986 | [13] 1 | [14] 1.03 | [30] 0.999 | [15] 0.999 | [16] 0.988 | [18] 1.05 | [19] 1.01 | [20] 1.08 | [21] 1 | [22] 1.02 | [23] 0.993 | [24] 1.02 | [31] 1.01 | [2] 1.01 | [25] 1.07 | [26] 0.99 | [27] 1.05 | [28] 1.02 | [3] 1.13 | [4] 1.03 | [29] 0.984 | S. cerevisiae strains, strain wild type, active compounds read low 1.03

CC(=O)c1cc2cc(Br)ccc2oc1=O
inactive: [5] 0.987 | [6] 0.967 | [7] 0.998 | [9] 0.994 | [10] 0.975 | [11] 0.976 | [12] 0.994 | [13] 0.818 | [14] 0.96 | [30] 0.97 | [15] 0.984 | [16] 0.948 | [17] 0.992 | [19] 0.964 | [20] 0.936 | [22] 0.999 | [23] 0.96 | [24] 1 | [31] 1.01 | [2] 0.994 | [25] 0.983 | [26] 0.964 | [27] 0.97 | [3] 1.02 | [4] 0.964 | [29] 0.717
active: [18] 0.618 | [21] 0.628
